Screens: PubChem BioAssay, National Center for Advancing Translational Sciences (NCATS)
HT1080 IDH1KD tx: qHTS for induction of synthetic lethality in tumor cells producing 2HG: qHTS for the HT-1080-IDH1KD cell line | HT-1080 IDH1 knockdown viability, ATP luminescence, 48 h | Potency, µM (titrated, usually from 46.1 µM), inactives show top-dose activity, negative = toxicity, hits mostly cytotoxic | 360,000 tested, 2% active;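 also: potency is read from the fitted curve at half-maximal effect; 0% = DMSO wells and -100% = cell-free medium wells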
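Using the IDH1-knockdown HT-1080 line run in the same batch and compound series as the NT line, viability after 48 h at 37 °C was determined by CellTiter-Glo luminescence and expressed as % activity.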
HT1080-NT tox: qHTS for induction of synthetic lethality in tumor cells producing 2HG: qHTS for the HT-1080-NT fibrosarcoma cell line. 360,000 tested, 1.6% active. Potency, µM (top dose mostly 46.1 µM), without a hit: at the top dose activity, negative = less viability, actives largely listed as cytotoxic. HT-1080-NT fibrosarcoma viability, CellTiter-Glo ATP luminescence, 48 h;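 also: NT is the 2HG producing partner of a matched IDH1 knockdown line; potency is read from the fitted curve at half-maximal effect; 0% = DMSO-treated cells and -100% = media-only wells without cells; nearly all actives have a fitted effect of over 55% in size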
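HT-1080-NT fibrosarcoma cells (2HG-overproducing), 750 cells/well in RPMI with 5% FBS, dosed after 2 h and incubated 48 h at 37C. CellTiter-Glo luminescence normalized to DMSO and no-cell wells; concentration-response curves fitted and classed.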
TDP1 cell CPT: qHTS for Inhibitors of human tyrosyl-DNA phosphodiesterase 1 (TDP1): qHTS in cells in presence of CPT; 420,000 tested, 12% active; chicken DT40 Tdp1-/-;hTDP1 cells + 20 nM CPT, ATP luminescence, 48 h; Potency, µM (doses to about 46.2 µM), for inactives: at the highest dose activity change, negative = growth inhibition, hits mostly inhibitors; AID 686979, 2013; also: potency is read from the fitted curve at half-maximal effect; nearly all actives have a fitted effect of over 55% in size
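Cell growth measured by CellTiter-Glo luminescence after a minimum 48 h, 37 C compound exposure with 20 nM CPT in Tdp1-knockout DT40 cells stably expressing hTDP1, seeded 400/well; qHTS titration format.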
IL-1B inflam inh: qHTS for Inhibitors of Inflammasome Signaling: IL-1-beta AlphaLISA Primary Screen. THP-1 LPS/ATP IL-1B secretion, AlphaLISA, 16 h; active compounds read low. activity change, % at 57.5 µM. 360,000 tested, 4.7% active; in the data active = activity change below about -50%; inconclusive = mostly about -30% to -49%
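Secreted IL-1B measured by AlphaLISA bead assay after 16 h compound exposure of THP-1 cells; compounds (final up to 57.5 uM) added 1 h before LPS (250 ng/mL) and ATP (1.25 mM) stimulation; lower signal means less secretion.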
DT40 TDP1 no CPT: qHTS for Inhibitors of human tyrosyl-DNA phosphodiesterase 1 (TDP1): qHTS in cells in absence of CPT; DT40 Tdp1-/- hTDP1 cells, no CPT, ATP luminescence, 48 h; Potency, µM (titrated, usually from 46.2 µM), without a hit: at the top dose activity change, negative = growth inhibition, actives largely listed as inhibitors; 420,000 tested, 15% active; AID 686978, 2013; also: potency is read from the fitted curve at half-maximal effect; nearly all actives have a fitted effect of over 55% in size
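Readout: luminescence from CellTiter-Glo after 30 min in the dark at RT. Cells: DT40 Tdp1-/- with stable hTDP1, 400/well. Exposure: compounds alone, ≥48 hr, 37 °C.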
The depositor's hits bear a star; i = inactive; ? = inconclusive; . = no result given; ! = a repeat was not active; [ ] = remark or other dose. Compounds with a hit are over-represented: about 19% of the library has one in this group of screens. Unless noted, calls follow the shape of the dose curve; as a rule, active = well fitted curve in the direction sought with a large enough effect; inconclusive = small, poorly fitted or top-dose-only effect, or another doubt; inactive = no such curve, though single readings can be large; an effect the other way counts as inactive or inconclusive. Unless noted, % is scaled to controls: 0 for no effect and ±100 for the full control effect.

SMILES	HT1080 IDH1KD tx	HT1080-NT tox	TDP1 cell CPT	IL-1B inflam inh	DT40 TDP1 no CPT
COCCn1c(=NC(=O)CCS(=O)(=O)c2ccccc2)sc2ccccc21	2.9%	5.9%	20.6µM*	-18.8	16.4µM*
C=C1C=C(C(F)F)n2ncc(C(=O)Nc3cccc(CC)c3)c2N1	.	.	-1.0%	.	-13.6%
Cc1ccc(C2/C(=C(/O)c3ccc(Br)cc3)C(=O)C(=O)N2Cc2ccco2)o1 (configuration not stated)	0.4%	-1.7%	-2.2%	0.0	6.2%
CCn1cc(/C=N/NS(=O)(=O)c2ccc(OC)cc2)c(C)n1	3.3%	-1.6%	9.8%	7.8	-7.8%
Cc1ccc(NC(=O)c2ccc(C)cc2)cc1	22.6%	8.7%	4.2%	-2.3	-7.3%
Cc1cccc(-c2noc(CCC(=O)Nc3ccc(C(N)=O)cc3)n2)c1	-7.5%	-0.4%	-2.8%	19.8	-3.8%
Cc1ccccc1NC(=O)C(C)OC(=O)CNS(=O)(=O)c1ccc(C#N)cc1 (configuration not stated)	8.3%	4.7%	-16.8%	8.0	-4.1%
CCOC(=O)COc1ccc(Br)cc1/C=C\c1[nH]c(=O)[nH]c(=O)c1[N+](=O)[O-]	-10.6%	-2.7%	23.1µM*	i	23.1µM*
CCN(CC)C(=O)C1=C(C)N(Cc2ccc(F)cc2)C(=O)C(CC(=O)NC(c2ccccc2)c2ccccc2)C1 (configuration not stated)	-0.1%	-0.6%	?	?	20.6µM*
CCC(C)NC(=O)CSc1nc2ccccc2c(=O)n1-c1c(C)n(C)n(-c2ccccc2)c1=O (configuration not stated)	2.4%	6.0%	7.1%	-12.8	-0.4%
CCCc1ccc(C(=O)O/N=C(\N)c2ccccn2)cc1	?	?	?	-57.5*	-29.3%
COc1cc(NC(=O)COc2cccc3c2OC(C)(C)C3)cc(OC)c1OC	-1.3%	-1.4%	13µM*	0.0	8.2µM*
O=c1cc(CN2CCN(c3cccc(Cl)c3)CC2)c2cc(O)c(-c3ccccc3)cc2o1	0.2%	-3.4%	13µM*	26.5	18.4µM*
O=C(c1cc2c(s1)-c1ccccc1OC2)N1CCc2ccccc2C1	6.2%	3.9%	11.8%	-13.4	-6.9%
Cc1ccc(-n2nnnc2SCC(=O)Nc2ccccc2-c2ccccc2)cc1C	-8.7%	-0.7%	?	-7.4	?
COc1cc2c(cc1OC)C(c1ccc(N)cc1)=NNC(=O)C2	.	.	21.1µM*	.	14.6µM*
Cc1sc(NC(=O)C(C)C)c(C(=O)Nc2ccccc2)c1C	8.8%	-5.8%	?	14.7	14.6µM*
Nc1ccc2nc(-c3ccccc3)c(-c3ccccc3)nc2c1	-1.7%	-3.9%	?	30.5	20.6µM*
CCOC(=O)CN(C)C(=O)c1cnn(-c2ncc3c(n2)-c2ccccc2CCC3)c1C	.	.	3.8%[9.04 µM]	.	?
COc1ccc(CCNC(=O)CN2C(=O)c3ccccc3S2(=O)=O)cc1	-7.8%	-0.1%	2.9%	-3.2	-0.2%
COc1cccc(-c2csc(N3CCN(C(=S)Nc4ccccc4)CC3)n2)c1	-0.4%[9.24 µM]	22.4µM*	?	-8.7	?
CCOC(=O)c1ccc(NC(=O)COc2ccc(CNCCO)cc2OCC)cc1	?	?	7.2%	-102.4*	-8.3%
CCOc1cccc2sc(=NC(=O)c3ccc(S(=O)(=O)N4CCOCC4)cc3)n(C)c12	-6.4%	4.3%	14.6µM*!	18.1	20.6µM*!
C=CCNC(=O)c1cccc(C(F)(F)F)c1	0.3%	2.7%	?	0.0	-0.3%
COc1ccccc1N1CCN(C(=O)c2oc3ccccc3c2C)CC1	0.2%	2.2%	16.4µM*	44.6	20.6µM*
SMILES	HT1080 IDH1KD tx	HT1080-NT tox	TDP1 cell CPT	IL-1B inflam inh	DT40 TDP1 no CPT
O=C(CCCCn1c(=O)c2ccccc2n(CC(=O)Nc2ccc(F)cc2)c1=O)NCc1ccco1	-8.4%[9.24 µM]	-1.9%	9.2µM*	-21.4	?
CCOc1cc(C2C(C#N)=C(N)OC(C)=C2C(C)=O)cc(Br)c1O (configuration not stated)	12.2%	9.9%	-8.6%	16.7	-14.6%
COc1ccc(N2C(=O)C(CC(=O)O)S/C2=N\N=C\c2cccs2)cc1 (configuration not stated)	18.0%	17.5%	-9.5%	-2.3	-7.7%
CN1CCN(c2ncnc3sc(-c4ccccc4)cc23)CC1	6.7%	-1.6%	?	-59.8*	?
O=C(O)c1ccccc1-c1ccccc1C(=O)Nc1ccc2c(c1)C(=O)c1ccccc1-2	-24.3%	-28.1%	?	8.1	?
O=C(CCN1C(=O)C2CC=CCC2C1=O)Nc1nc(-c2ccc(F)c(F)c2)cs1 (configuration not stated)	-8.2%	-8.9%	13µM*	-0.6	-19.0%
Cc1ccc(S(=O)(=O)NC2(C(F)(F)F)NC(=O)N(c3ccccc3F)C2=O)cc1 (configuration not stated)	10.6%	10.0%	1.6%	5.9	8.4%
C[C@@H]1NC(=O)N(c2ccc(F)cc2)C1=O	20.5%	12.2%	3.8%	17.0	-3.2%
CCN(c1ccccc1)S(=O)(=O)c1cccc(C(=O)NCC(c2ccc(F)cc2)N2CCOCC2)c1 (configuration not stated)	-6.7%	-10.0%	23.1µM*	-25.3	10.3µM*
CCCN1CCC(NC(=O)C2CCN(C(C)=O)CC2)CC1	8.7%	7.3%	-4.2%	2.5	-2.7%
CCn1c(=O)n(-c2ccc(C)c(F)c2)c(=O)c2sc3ccccc3c21	.	.	-28.2%	.	?
